# Screening results as filed in PubChem BioAssay.
# hcDAF12 agonist: activators of H. contortus DAF-12 nuclear receptor. HEK293 hcDAF-12 lit1-tk-luc reporter, luminescence; 0% DMSO, 100% Δ7-dafachronic acid. activation, % at 6.8 µM. hit rate 1.4% among 370,000. AID 652067;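 active = activation above the mean of all tested compounds plus 3 SD, cut at about 5.5% in these data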
# DAX1 inh-1: inhibitors of DAX1 repression of SF-1 activated StAR promoter; AID 652010; HEK293T StAR-luciferase reporter, SF-1/DAX-1 repression relief; inhibition, % at 6.8 µM; hit rate 1.1% among 370,000;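 active = inhibition above the mean over all tested compounds plus 3 SD, cut at about 3.6% in these data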;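 also: higher inhibition means more luminescence from relief of DAX-1 repression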
# hgDAF12 agonist: hgDAF-12 agonism, primary luciferase screen | hit rate 1.8% among 370,000 | activation, % at 6.8 µM | HEK293 GAL4-hgDAF12 UAS-luciferase reporter, agonist luminescence; normalized to butyrate control;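 active = activation above a cutoff set at the mean of all screened compounds plus 3 SD, cut at about 10% in these data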
# DAX1 inh-2: NR0B1 (DAX1) inhibition. P51843. HEK293 Gal4-DAX1 luciferase reporter, luminescence. inhibition, % at 6.75 µM. hit rate 0.99% among 340,000. AID 504766;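 active = inhibition above the mean over all tested compounds plus 3 SD, cut at about 4.2% in these data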;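 also: inhibition shows as a rise in luminescence from relieved DAX1 repression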
# Target sequence (P51843 207-470 limits assumed): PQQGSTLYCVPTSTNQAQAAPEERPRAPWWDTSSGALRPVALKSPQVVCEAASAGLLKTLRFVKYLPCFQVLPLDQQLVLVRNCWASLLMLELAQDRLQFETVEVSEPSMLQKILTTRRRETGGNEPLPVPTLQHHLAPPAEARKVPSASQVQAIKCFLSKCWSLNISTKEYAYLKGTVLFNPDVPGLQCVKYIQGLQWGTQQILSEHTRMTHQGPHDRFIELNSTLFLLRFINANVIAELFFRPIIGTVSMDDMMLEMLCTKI
# ssDAF-12 act: S. stercoralis DAF-12 activation, primary screen | activation, % at 6.8 µM | HEK293 ssDAF-12/GRIP1 lit1-tk-luc reporter, luminescence; % of 3 µM dafachronic acid response | hit rate 1% among 370,000 | AID 652126;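 active = activation above the mean over all tested compounds plus 3 SD, cut at about 0.9% in these data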
# A number is an active result; 0 = inactive; - = no result given. Rows were chosen to be rich in hits. Some 4.1% of all compounds tested hit in one or more screens of this group.
SMILES,hcDAF12 agonist,DAX1 inh-1,hgDAF12 agonist,DAX1 inh-2,ssDAF-12 act
CC(=O)c1ccc(NC(=O)CSc2nccn2C)cc1,0,0,0,0,0
Cc1ccccc1NC(=O)C1Cc2ccccc2CN1C(=O)c1ccco1 (stereo unspecified),0,0,0,5.4,0
CCOC(=O)[C@@]12CN(C(=O)OC(C)(C)C)CC=C1N(Cc1ccc(OC)cc1)C(=O)[C@H]2CC(=O)N1CCCC1,0,0,0,-,0
Cc1ccc(CNC(=O)Nc2ccc(C)cc2)cc1,0,0,0,0,0
O=C(Nc1ccc(F)cc1)Nc1ccccc1F,0,0,11,0,0
CCOC(=O)C1(CC2CCCCO2)CCN(Cc2nc3ccccc3nc2C)CC1 (stereo unspecified),0,0,0,-,0
CCC(=O)Oc1ccc(-c2nc(-c3cccnc3)no2)cc1,0,0,10.6,0,0
Cc1ccccc1-c1ccc(/C=C2/SC(N3CCOCC3)=NC2=O)o1,0,0,0,5.4,0
Cc1cc(C)n(-c2nc3ccccc3nc2Nc2ccc(CC(=O)O)cc2)n1,0,0,0,0,0
Cc1cccc(/C(N)=N/OC(=O)c2ccoc2C)c1,0,0,0,0,0
CCc1cc(C(=O)Nc2nc(-c3ccccn3)cs2)sc1C,0,0,0,6.7,0
O=S1(=O)c2c(cccc2N2CC[C@H](O)C2)OCCCN1C1CC1,0,0,0,-,0
O=C(NNC(=O)c1ccc(NC(=O)c2ccccc2)cc1)c1ccc(F)cc1,0,0,0,0,0
Cc1c(-c2nc(N)nc(Nc3ccccc3)n2)oc2ccccc12,0,0,11,0,0
COc1ccc(OC)c(NC(=O)O[C@@H]2CC[C@@]34CCCN3C(=O)CCC[C@H]4C2)c1,0,-,0,-,0
CN(C)CCCSc1nc2ccccc2s1,0,0,0,0,2.0
Cn1cc([C@]2(O)C(=O)Nc3ccc(F)cc32)c2ccccc21,0,0,0,-,1.2
CCc1ccc(NC(=O)NCC2CCN(Cc3cccc(Cl)c3)CC2)cc1,0,0,0,0,0
COC1OC(COCc2ccccc2)C2OC(C)(C)OC2C1O (stereo unspecified),0,0,0,-,0
COc1ccc(/C=C2\CCc3c2nc2ccccc2c3C(=O)O)cc1OC,0,4.3,0,0,0
Cc1cccc(C(=O)Nc2ccccc2SCC(=O)Nc2ccc(C)c(Cl)c2)c1,6.5,0,0,0,0
O=C(N[C@H](C(=O)N1CCC[C@H]1C(=O)NC1CCCC1)C1CCCCC1)c1nccs1,0,0,0,-,0
O=C(Nc1nnc(-c2ccco2)o1)C1CCCCC1,0,0,0,0,0
CCN(CC)C(=O)CC[C@H]1CC[C@]2(CCCN(C3CCCCC3)C2)O1,0,0,0,-,0
CC(=O)CC(=O)O[C@@H]1C=C[C@H](NC(=O)OC(C)(C)C)C1,0,0,0,-,0
SMILES,hcDAF12 agonist,DAX1 inh-1,hgDAF12 agonist,DAX1 inh-2,ssDAF-12 act
Cc1cc(NS(=O)(=O)c2ccc(NC(=O)CSc3nc4sc(C)c(C)c4c(=O)n3Cc3ccco3)cc2)nc(C)n1,0,0,0,-,0
COC(=O)N1C[C@H](OCc2cn(-c3ccc(OC)cc3)nn2)[C@H]2C[C@@H]1c1ccccc1O2,0,0,0,-,0
CCC1NC(=O)c2cc3ccccc3cc2-n2c1nc1cc(F)ccc1c2=O (stereo unspecified),0,0,0,0,0
O=C(C=Cc1cccs1)c1cccs1,0,0,0,0,0
Nc1c(C(=O)Nc2ccc(Cl)c(C(=O)O)c2)sc2nc3c(cc12)CCCC3,0,0,0,0,0
Cc1noc(C)c1COc1ccc(C(=O)Nc2ncccc2O)cc1,0,0,11,0,0
Cc1ccc(S(=O)(=O)Nc2cccc(-c3ccc(N4CCCCCC4)nn3)c2)cc1C,0,0,0,0,0
CCOc1ccc(C(=O)Nc2nnn(CC)n2)cc1,0,0,12,0,0
COc1cc2c(c(OC)c1OC)-c1ccc(NCc3ccccc3)c(=O)cc1C(NC(C)=O)CC2 (stereo unspecified),0,4.0,0,0,0
CC(C)NC(=O)[C@]1(C#N)CC(=O)N(C)[C@@H]1c1ccccc1,0,0,0,-,0
COc1ccc(C2CC(c3ccc4ccccc4c3OC(C)=O)=NN2C(C)=O)cc1 (stereo unspecified),0,0,0,5.4,0
